# Target: T1, Cyclin-dependent kinase 5/CDK5 activator 1 (Homo sapiens) (UniProt Q00535+Q15078)
# Conditions: at 1 µM
# T1 sequence (Q00535 whole entry): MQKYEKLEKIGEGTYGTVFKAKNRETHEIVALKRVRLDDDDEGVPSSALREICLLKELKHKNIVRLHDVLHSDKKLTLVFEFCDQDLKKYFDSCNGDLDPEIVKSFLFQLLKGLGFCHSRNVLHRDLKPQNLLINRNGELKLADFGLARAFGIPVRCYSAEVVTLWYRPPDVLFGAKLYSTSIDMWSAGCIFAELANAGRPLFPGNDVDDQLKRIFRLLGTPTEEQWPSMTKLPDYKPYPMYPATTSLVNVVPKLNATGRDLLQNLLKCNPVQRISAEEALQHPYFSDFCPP
# T1 sequence (Q15078 99-307 partner limits assumed): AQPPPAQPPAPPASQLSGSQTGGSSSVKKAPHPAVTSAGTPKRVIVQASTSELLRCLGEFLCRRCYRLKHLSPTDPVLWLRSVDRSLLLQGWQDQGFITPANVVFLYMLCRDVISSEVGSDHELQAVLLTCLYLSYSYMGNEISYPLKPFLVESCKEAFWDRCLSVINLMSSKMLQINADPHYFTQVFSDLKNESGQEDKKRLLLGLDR
row,Compound,residual activity [%]
1,COc1ccc2c(c[n+](C)c3c4cc5c(cc4ccc23)OCO5)c1OC,89
2,COC(=O)[C@@]1(O)C[C@H]2O[C@]1(C)n1c3ccccc3c3c4c(c5c6ccccc6n2c5c31)C(=O)NC4,3
3,COc1cc2ncnc(Nc3ccc(OCc4ccccc4)cc3)c2cc1OC,111
4,COc1ccc2c(c1)/C(=C/c1cnc[nH]1)C(=O)N2,0
5,CCn1cnc2c(Nc3cccc(Cl)c3)nc(N[C@@H]3CCCC[C@@H]3N)nc21,0
6,CCc1nc(-c2ccc(OC)cc2)[nH]c1-c1ccncc1,109
7,O=C1Nc2ccc3ncsc3c2/C1=C/c1c[nH]cn1,1
8,O=c1[nH]c2ccccc2n1C1CCN(Cc2ccc(-c3nc4cc5[nH]cnc5cc4nc3-c3ccccc3)cc2)CC1,100
9,C[S+]([O-])c1ccc(-c2nc(-c3ccc(F)cc3)c(-c3ccncc3)[nH]2)cc1 (stereo not given),120
10,O=[N+]([O-])/C=C/c1ccc2c(c1)OCO2,91
11,CC(C)[C@H](CO)Nc1nc(Nc2cccc(Cl)c2)c2ncn(C(C)C)c2n1,1
12,O=C1NC(=O)c2c1c1c3ccccc3n3c1c1c2c2ccccc2n1C1CCC3O1,75
13,CC(C)(C)c1cc(C=C(C#N)C#N)cc(Br)c1O,96
14,COc1cc(OC)c(/C=C2\C(=O)Nc3ccccc32)c(OC)c1,99
15,c1cc(-c2cnn3cc(-c4ccc(OCCN5CCCCC5)cc4)cnc23)ccn1,73

# Target: T1, Cyclin-dependent kinase 5/CDK5 activator 1 (Homo sapiens)
# Conditions: at 10 µM
row,Compound,residual activity [%]
1,COc1ccc2c(c[n+](C)c3c4cc5c(cc4ccc23)OCO5)c1OC,91
2,COC(=O)[C@@]1(O)C[C@H]2O[C@]1(C)n1c3ccccc3c3c4c(c5c6ccccc6n2c5c31)C(=O)NC4,1
3,COc1cc2ncnc(Nc3ccc(OCc4ccccc4)cc3)c2cc1OC,102
4,COc1ccc2c(c1)/C(=C/c1cnc[nH]1)C(=O)N2,0
5,CCn1cnc2c(Nc3cccc(Cl)c3)nc(N[C@@H]3CCCC[C@@H]3N)nc21,-1
6,O=C1Nc2ccc3ncsc3c2/C1=C/c1c[nH]cn1,-1
7,O=c1[nH]c2ccccc2n1C1CCN(Cc2ccc(-c3nc4cc5[nH]cnc5cc4nc3-c3ccccc3)cc2)CC1,104
8,C[S+]([O-])c1ccc(-c2nc(-c3ccc(F)cc3)c(-c3ccncc3)[nH]2)cc1 (stereo not given),100
9,O=[N+]([O-])/C=C/c1ccc2c(c1)OCO2,96
10,CC(C)[C@H](CO)Nc1nc(Nc2cccc(Cl)c2)c2ncn(C(C)C)c2n1,0
11,O=C1NC(=O)c2c1c1c3ccccc3n3c1c1c2c2ccccc2n1C1CCC3O1,65
12,COc1cc(OC)c(/C=C2\C(=O)Nc3ccccc32)c(OC)c1,77
13,c1cc(-c2cnn3cc(-c4ccc(OCCN5CCCCC5)cc4)cnc23)ccn1,19

# Target: T2, CDK6/cyclin D3 (Homo sapiens) (UniProt P30281+Q00534)
# Conditions: at 1 µM
row,Compound,residual activity [%]
1,COC(=O)[C@@]1(O)C[C@H]2O[C@]1(C)n1c3ccccc3c3c4c(c5c6ccccc6n2c5c31)C(=O)NC4,15
2,COc1cc2ncnc(Nc3ccc(OCc4ccccc4)cc3)c2cc1OC,117
3,CCn1cnc2c(Nc3cccc(Cl)c3)nc(N[C@@H]3CCCC[C@@H]3N)nc21,82
4,O=C1Nc2ccc3ncsc3c2/C1=C/c1c[nH]cn1,10
5,O=c1[nH]c2ccccc2n1C1CCN(Cc2ccc(-c3nc4cc5[nH]cnc5cc4nc3-c3ccccc3)cc2)CC1,105
6,C[S+]([O-])c1ccc(-c2nc(-c3ccc(F)cc3)c(-c3ccncc3)[nH]2)cc1 (stereo not given),116
7,O=[N+]([O-])/C=C/c1ccc2c(c1)OCO2,99
8,O=C1c2ccccc2-c2nc3nnnn3nc21,103
9,CC(C)[C@H](CO)Nc1nc(Nc2cccc(Cl)c2)c2ncn(C(C)C)c2n1,98
10,O=C1NC(=O)c2c1c1c3ccccc3n3c1c1c2c2ccccc2n1C1CCC3O1,95
11,CC(C)(C)c1cc(C=C(C#N)C#N)cc(Br)c1O,113
12,COc1cc(OC)c(/C=C2\C(=O)Nc3ccccc32)c(OC)c1,90
13,c1cc(-c2cnn3cc(-c4ccc(OCCN5CCCCC5)cc4)cnc23)ccn1,68

# Target: T2, CDK6/cyclin D3 (Homo sapiens)
# Conditions: at 10 µM
row,Compound,residual activity [%]
1,COc1ccc2c(c[n+](C)c3c4cc5c(cc4ccc23)OCO5)c1OC,82
2,COC(=O)[C@@]1(O)C[C@H]2O[C@]1(C)n1c3ccccc3c3c4c(c5c6ccccc6n2c5c31)C(=O)NC4,4
3,COc1cc2ncnc(Nc3ccc(OCc4ccccc4)cc3)c2cc1OC,100
4,CCn1cnc2c(Nc3cccc(Cl)c3)nc(N[C@@H]3CCCC[C@@H]3N)nc21,31
5,O=C1Nc2ccc3ncsc3c2/C1=C/c1c[nH]cn1,4
6,O=c1[nH]c2ccccc2n1C1CCN(Cc2ccc(-c3nc4cc5[nH]cnc5cc4nc3-c3ccccc3)cc2)CC1,103
7,C[S+]([O-])c1ccc(-c2nc(-c3ccc(F)cc3)c(-c3ccncc3)[nH]2)cc1 (stereo not given),111
8,O=[N+]([O-])/C=C/c1ccc2c(c1)OCO2,98
9,O=C1c2ccccc2-c2nc3nnnn3nc21,101
10,CC(C)[C@H](CO)Nc1nc(Nc2cccc(Cl)c2)c2ncn(C(C)C)c2n1,44
11,O=C1NC(=O)c2c1c1c3ccccc3n3c1c1c2c2ccccc2n1C1CCC3O1,76
12,CC(C)(C)c1cc(C=C(C#N)C#N)cc(Br)c1O,101
13,COc1cc(OC)c(/C=C2\C(=O)Nc3ccccc32)c(OC)c1,77
14,c1cc(-c2cnn3cc(-c4ccc(OCCN5CCCCC5)cc4)cnc23)ccn1,11

# Reference: ChEMBL document CHEMBL2218924, “A broad activity screen in support of a chemogenomic map for kinase signalling research and drug discovery” (Biochem J, 2013)
